# Most compounds without a hit are left out; they make up all but 18% or so of the library.
# TDP1 cell CPT = qHTS for Inhibitors of human tyrosyl-DNA phosphodiesterase 1 (TDP1): qHTS in cells in presence of CPT; chicken DT40 Tdp1-/-;hTDP1 cells + 20 nM CPT, ATP luminescence, 48 h; AID 686979, 2013; 12% of 420,000 active; Potency, µM (highest dose often 46.2 µM), without a hit: top-dose activity change, negative = growth inhibition, most hits filed as inhibitors; further: potency means the concentration at half of the fitted maximal effect; nearly all actives have a fitted effect of over 55% in size
#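 Chicken DT40 Tdp1-/- cells complemented with human TDP1, 400 cells/well, exposed to compounds plus 20 nM camptothecin for at least 48 h at 37 C; viability read as ATP content by CellTiter-Glo luminescence.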
# TDP1 inh = qHTS Assay for Inhibitors of Tyrosyl-DNA Phosphodiesterase (TDP1). Tyrosyl-DNA phosphodiesterase 1 (Homo sapiens), Q9NUW8. recombinant TDP1, AlphaScreen DNA substrate cleavage. Potency, µM (doses to about 130 µM), for the others: at the top dose activity change, negative = inhibition, actives largely listed as inhibitors. 0.28% of 350,000 active; further: potency means the concentration at half of the fitted maximal effect; nearly all actives have a fitted effect of over 40% in size
#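 AlphaScreen read-out: signal falls as enzyme removes the 3' tyrosine-FITC from a 5'-biotinylated DNA oligo (15 nM, 5 min, RT). Enzyme was E. coli-made recombinant Tdp1 at 1 nM, exposed to compound for 15 min beforehand; beads 10 ug/ml, 10 min.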
# DT40 TDP1 no CPT = qHTS for Inhibitors of human tyrosyl-DNA phosphodiesterase 1 (TDP1): qHTS in cells in absence of CPT; DT40 Tdp1-/- hTDP1 cells, no CPT, ATP luminescence, 48 h; Potency, µM (titrated, usually from 46.2 µM), without a hit: at the highest dose activity change, negative = growth inhibition, usual class: inhibitors; 15% of 420,000 active; further: potency means the concentration at half of the fitted maximal effect; nearly all actives have a fitted effect of over 55% in size
#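 A cellular qHTS used chicken DT40 cells lacking endogenous Tdp1 but carrying stably transfected human TDP1. Compounds were applied without camptothecin, and cell growth kinetics were judged by ATP-dependent luminescence after ≥48 hr.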
# CtBP-E1A inh = qHTS Assay for Inhibitors of the CtBP/E1A Interaction; CtBP / adenovirus E1A interaction (AlphaScreen); AlphaScreen GST-E1A/His-CtBP binding, 1536-well; stronger effect = lower value; activity change, % (concentration not given with the values); 0.49% of 340,000 active; in the data active means activity change below about -65%; inconclusive means mostly about -30% to -63%
#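 Steps: dispense buffer (Tris pH 8.0, NaCl 300 mM, TCEP 1 mM, BSA, Tween 20); add 5X protein mix (GST-E1A, His-CtBP, 125 nM each); pin 23 nL compound; 2 h at 37 °C, dark; add 5X beads (50 ug/mL); 1 h; read.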
# IL1B secr inh = qHTS for Inhibitors of Inflammasome Signaling: IL-1-beta AlphaLISA Primary Screen | THP-1 LPS/ATP IL-1B secretion, AlphaLISA, 16 h; stronger effect = lower value | activity change, % at 57.5 µM | 4.7% of 360,000 active | AID 743279, 2014; in the data active means activity change below about -50%; inconclusive means mostly about -30% to -49%
#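 THP-1 cells pretreated 1 hr with compounds (up to 57.5 uM final), then stimulated with LPS (250 ng/mL final) plus ATP (1.25 mM final); secreted IL-1B measured by AlphaLISA after 16 hr, decreased signal indicating inhibition.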
# Six1-Eya2 inh = qHTS Assay for Inhibitors of the Six1/Eya2 Interaction; Homeobox protein SIX1 (Homo sapiens) + Protein phosphatase EYA2 (Homo sapiens), …; AlphaScreen GST-Six1/His-Eya2 binding, biochemical; stronger effect = lower value; activity change, % (test concentration not listed); 0.56% of 360,000 active; AID 651725, 2012; in the data active means activity change below about -65%; inconclusive means mostly about -30% to -63%
# Target sequence (O00167 whole entry, looked up): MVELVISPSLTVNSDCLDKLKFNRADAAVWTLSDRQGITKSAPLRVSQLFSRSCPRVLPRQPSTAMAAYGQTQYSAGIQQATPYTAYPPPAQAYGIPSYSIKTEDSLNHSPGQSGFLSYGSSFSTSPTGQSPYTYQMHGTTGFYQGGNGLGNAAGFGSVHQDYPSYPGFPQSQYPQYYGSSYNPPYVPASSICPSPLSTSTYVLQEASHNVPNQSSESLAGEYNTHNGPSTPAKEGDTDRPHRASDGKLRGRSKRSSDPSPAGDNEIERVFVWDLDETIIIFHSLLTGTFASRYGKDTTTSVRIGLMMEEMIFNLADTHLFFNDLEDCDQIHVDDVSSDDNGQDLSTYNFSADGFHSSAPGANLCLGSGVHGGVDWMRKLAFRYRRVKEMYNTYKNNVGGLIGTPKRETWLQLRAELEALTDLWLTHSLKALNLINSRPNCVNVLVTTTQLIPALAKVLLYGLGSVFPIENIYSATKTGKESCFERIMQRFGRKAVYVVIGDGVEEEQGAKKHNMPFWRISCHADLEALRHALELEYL
# Target sequence (Q15475 whole entry, looked up): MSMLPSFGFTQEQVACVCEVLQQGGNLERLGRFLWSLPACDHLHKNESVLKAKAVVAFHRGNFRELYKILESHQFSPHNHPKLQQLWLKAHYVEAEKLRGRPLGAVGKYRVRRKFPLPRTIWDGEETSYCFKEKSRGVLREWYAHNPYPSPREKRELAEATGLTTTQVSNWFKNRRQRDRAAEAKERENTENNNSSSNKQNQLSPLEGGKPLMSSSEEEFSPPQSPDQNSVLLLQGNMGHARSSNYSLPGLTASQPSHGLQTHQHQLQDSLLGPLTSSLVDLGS
#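 AlphaScreen luminescence read after one hour at 37 °C in darkness. Pin-transferred compounds met GST-Six1 and His-Eya2 protein (5X stock 250 nM/500 nM) plus glutathione donor and Ni-chelate acceptor beads (5X, 50 ug/mL).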
# The depositor's hits bear a star; ? = inconclusive; . = no result given; [ ] = remark or other dose. Unless noted, the call rests on the fitted dose curve; in most records, active means well fitted curve in the direction sought with a large enough effect; inconclusive means small, poorly fitted or top-dose-only effect, or another doubt; inactive means no such curve, though single readings can be large; an effect the other way counts as inactive or inconclusive. On the % scale 0 is the no-effect control and ±100 the full control effect.
SMILES,TDP1 cell CPT,TDP1 inh,DT40 TDP1 no CPT,CtBP-E1A inh,IL1B secr inh,Six1-Eya2 inh
CCOc1ncccc1C(=O)NCCN1C(=O)S/C(=C/c2cccs2)C1=O,?,8.0%,?,-23.7,0.0,-3.2
CC(=O)CCc1ccc(OCCCOc2cccc3cccnc23)cc1,?,4.9%,?,.,-11.9,3.6
COc1ccc(-c2ccc(CN3C(C(C)C)C(=O)N(Cc4cn(Cc5ccco5)nn4)CCS3(=O)=O)cc2)cc1 (stereo not given),?,.,20.6µM*,2.1,-0.1,-9.6
O=C(CCC(=O)n1ncc2ccccc21)N1CCCCC1,-7.7%,.,-7.6%,-2.0,26.3,2.9
C[C@H]1CN([C@@H](C)CO)S(=O)(=O)c2ccc(C#CC3CC3)cc2O[C@@H]1CN(C)S(C)(=O)=O,-26.5%,.,?,-14.4,-3.6,0.1
Oc1ccc(N=Nc2ccc3c(c2)OCCO3)c2cccnc12,1.3µM*,12.8%,1.64µM*,-84.3*,44.5,-76.6*
O=C(NCCc1ccccc1F)c1cc(COc2ccc(F)cc2F)on1,-22.7%,.,-23.9%,6.1,-22.4,5.2
CC(=O)c1cccc(NC(=O)Cc2coc3cc4c(cc23)CCC4)c1,?,-2.7%,6.51µM*,15.7,5.8,4.6
Fc1ccc2[nH]c3c(NCc4ccco4)ncnc3c2c1,7.08µM*,6.3%,8.91µM*,.,.,.
Cc1ccc(NC(=O)COC(=O)c2ccc(Br)o2)cc1S(=O)(=O)N1CCCCC1,-14.9%,0.5%,10.6%,-16.3,0.0,-4.6
CCN1CCN(c2nc3c(S(=O)(=O)c4ccc(C)cc4)nnn3c3ccsc23)CC1,-7.8%,2.6%,-10.5%,.,.,.
CCOC(=O)c1c(C)[nH]c(C)c1S(=O)(=O)N1CCCC(C(=O)N2CCN(c3cc(C)ccc3C)CC2)C1 (stereo not given),?,7.4%,?,.,.,.
O=S1(=O)CCOC[C@H](CC2CCCCC2)N1Cc1ccccc1Br,?,.,20.6µM*,8.0,-10.5,-3.0
COCCNC(=O)/C(C#N)=C/c1cc(Br)c(O)c(OC)c1,3.9%,0.6%,-2.4%,0.0,22.8,3.8
FC(F)(F)COCC(F)(F)F,8.9%,.,0.0%,.,.,.
COc1cccc(-c2ccc3c(c2)O[C@H](CN(C)C(=O)c2ccccc2F)[C@H](C)CN([C@H](C)CO)S3(=O)=O)c1,?,.,20.6µM*,-5.9,-28.7,10.1
O=C(Nc1ccc2c(c1)OCO2)c1ccc([N+](=O)[O-])cc1[N+](=O)[O-],?,0.5%[0.0935 µM],?,-9.3,22.5,-6.9
Nc1c(C(=O)O)ccc2c1C(=O)c1ccccc1C2=O,-7.6%,7.7%,?,?,19.9,-28.5
CCN(CC)S(=O)(=O)c1ccc(N2CCOCC2)c(NC(=O)c2ccc(NC(C)=O)cc2)c1,-25.7%,6.2%,19.3%,-3.2,?,3.7
NC(=O)CSc1nc2c(c(=O)n1-c1ccccc1)C1(CCCCC1)Cc1ccccc1-2,?,5.4%,?,-4.2,-53.2*,19.6
CCCCCn1c(CN2CCN(C(=O)OCC)CC2)nc2c1c(=O)[nH]c(=O)n2C,-29.6%,-2.1%,-17.8%,3.3,-0.1,2.6
CN(CCOc1ccccc1)S(=O)(=O)c1ccccc1C#N,3.9%,-0.2%,-13.8%,.,20.7,9.7
Cc1c(C(=O)N(Cc2cccc(F)c2)C2CCS(=O)(=O)C2)oc2cc(Br)ccc12 (stereo not given),?,8.6%,18.4µM*,.,.,.
O=C(CC1Nc2c3ccccc3nc(=S)n2C1=O)NC1CCCCC1 (stereo not given),.,5.0%,.,.,.,.
O=C1CN(S(=O)(=O)c2cc(C(=O)O)ccc2Cl)c2ccccc2N1,15.2%,9.3%[0.0935 µM],-14.3%,20.3,54.1,-2.6
SMILES,TDP1 cell CPT,TDP1 inh,DT40 TDP1 no CPT,CtBP-E1A inh,IL1B secr inh,Six1-Eya2 inh
COc1ccc(N2CCN(c3c4c(nc5nncn35)CCC4)CC2)cc1,8.2µM*,2.3%,8.2µM*,.,.,.
CSc1cccc(NC(=S)N(CCC(C)C)C2CCN(C(C)=O)CC2)c1,-8.0%,-3.7%,?,-19.5,-6.7,4.4
O=C(CCn1cnc2onc(-c3ccc(F)cc3)c2c1=O)N1CCN(c2cccc(Cl)c2)CC1,16.4µM*,3.2%,16.4µM*,.,.,.
Clc1cccc(Cc2c(-c3ccccc3)nc3ccc(Cl)cn23)c1,?,.,?,2.3,52.8,0.3
CC(C)c1ccc(NC(=O)c2cc(S(=O)(=O)NCc3ccccc3Cl)ccc2F)cc1,6.51µM*,7.8%,9.2µM*,.,.,.
O=C(Nc1ccc(Cl)cn1)C1CCCN1S(=O)(=O)c1ccc(Cl)cc1 (stereo not given),?,0.0%,-24.1%,10.2,-1.0,7.7
O=C(CSc1nncs1)Nc1cccc2ccccc12,3.7%,-0.4%[0.505 µM],-5.1%,4.8,15.9,1.6
Cc1cccc(OCC(=O)N/N=C\c2cccn2C)c1C,-1.6%,6.3%,?,-13.7,40.7,-14.5
O=C(NNS(=O)(=O)c1ccc([N+](=O)[O-])cc1)c1ccccc1,-3.9%,.,3.1%,4.0,-3.5,-15.0
O=C(Nc1ccc(Cl)cc1)c1ccc2c(c1)N(Cc1ccccc1)CCS2,14.6µM*,3.8%,?,.,.,.
COc1ccc(/C=N/Nc2ncnc3c2[nH]c2ccc(C)cc23)c(OC)c1OC,?,.,14.6µM*,7.9,55.5,-1.3
Cc1oc2ncn(C)c(=O)c2c1C(=O)Nc1ccccn1,15.8%,-1.3%,0.4%,.,.,.
NC1=NC[C@H](c2ccccc2)N1CCCCC1CCCCC1,5.17µM*,3.5%,7.31µM*,-2.5,-82.9*,0.4
O=C(CSc1ccc(-c2cccc([N+](=O)[O-])c2)nn1)N1CCCCC1,-5.1%,3.6%,?,-5.7,-9.4,-2.6
COc1cc2c(cc1Cl)/C(=C\CCN(C)C)c1ccccc1S2,18.4µM*,5.8%,?,16.8,-102.6*,-20.4

# High-throughput results: PubChem, National Center for Advancing Translational Sciences (NCATS)
